Potency and affinity values are given separately.
Key:
[1] = system: Klebsiella pneumoniae; details: Concentration 20 uM; ASSAY_TEST Inhibition of Bacterial Growth; detection method Absorption (OD600); MEDIA CAMHB; plate type 384well; NBS; CORNING #3640; time 18 hr
[2] = system: Candida albicans; details: 20 µM
[3] = system: Cryptococcus neoformans; details: Concentration 20 uM; ASSAY_TEST Inhibition of Fungal Growth; detection method Resazurin; Absorption (OD600-OD570); plate type 384well; NBS; CORNING #3640

Which Inhibition [1] does the source give for `O=C(c1[nH]nc2c1CCCC2)N1CCN(Cc2ccc3c(c2)OCO3)CC1` here?
The Inhibition was 7.71%.

What about the Inhibition [2] of the same molecule?
The Inhibition was 2.93%.

What about the Inhibition [3] of the same molecule?
The Inhibition was -11.77%.

Which results are given for `Cc1ncc(-c2ccnc(Nc3ccc(S(C)(=O)=O)cc3)n2)n1C(C)C` [AZD-5438]?
Inhibition [1]: 16.86%; Inhibition [2]: 6.64%; Inhibition [3]: -6.72%

For `CC(C(=O)Nc1ccc2oc(-c3ccncc3)nc2c1)c1ccccc1` (stereo not given), which Inhibition [1] is on record?
Its Inhibition is 10.68%.

And the Inhibition [2]?
The Inhibition was 3.28%.

And the Inhibition [3]?
The Inhibition was -12.41%.

With `c1ccc(Oc2ccc(-c3cc(N4CCOCC4)[nH]n3)cc2)cc1` as the molecule, how does the Inhibition [1] read?
Its Inhibition is 8.77%.

What about the Inhibition [2] of the same molecule?
Its Inhibition is 5.83%.

What about the Inhibition [3] of the same molecule?
Its Inhibition is -7.11%.

What does the source list for `FC(F)(F)c1ccc(N(c2cccnc2)C2CCN(c3ccc(C(F)(F)F)cn3)CC2)cc1`?
Inhibition [1]: 14.96%; Inhibition [2]: 2.59%; Inhibition [3]: -3.19%

Which results are given for `O=C(NCc1ccoc1)N1CCN(Cc2ccc3c(c2)OCO3)CC1`?
Inhibition [1]: 7.21%; Inhibition [2]: 2.46%; Inhibition [3]: 10.58%

Which Inhibition [1] does the source give for `Cl.Cn1ccnc1CNCCS(=O)(=O)c1cccc(Nc2ccc(-c3cccc(F)c3)cn2)c1` here?
Its Inhibition is 13.22%.

What about the Inhibition [2] of the same molecule?
The Inhibition was 4.46%.

And the Inhibition [3]?
The Inhibition was -9.08%.

How did the Inhibition [1] turn out when `COc1ccc(C2(C(=O)Nc3ccc(Br)cc3)CCCC2)cc1` was run?
The Inhibition was 17.05%.

And the Inhibition [2]?
The Inhibition was 4.64%.

And the Inhibition [3]?
Its Inhibition is -2.31%.

How did the Inhibition [1] turn out when `CCN(CC)CCCN1CCN(C(=O)c2cccc(-c3noc(C(F)(F)F)n3)c2)CC1` was run?
The Inhibition was 3.68%.

What about the Inhibition [2] of the same molecule?
Its Inhibition is 1.48%.

What about the Inhibition [3] of the same molecule?
Its Inhibition is -3.47%.

What does the source list for `CC(C)NCC(=O)Nc1cccc(C(=O)Nc2cccc(C(F)(F)F)c2)c1`?
Inhibition [1]: 10.29%; Inhibition [2]: 3.29%; Inhibition [3]: -11.79%

What does the source list for `N#Cc1nc(-c2ccccc2)oc1S(=O)(=O)c1ccc(Cl)cc1`?
Inhibition [1]: -0.86%; Inhibition [2]: 3.69%; Inhibition [3]: -7.91%

Which Inhibition [1] does the source give for `CNC1C(OC2C(OC3C(O)C(O)C(NC(=N)N)C(O)C3NC(=N)N)OC(C)C2(O)C=O)OC(CO)C(O)C1O.CNC1C(OC2C(OC3C(O)C(O)C(NC(=N)N)C(O)C3NC(=N)N)OC(C)C2(O)C=O)OC(CO)C(O)C1O.O=S(=O)(O)O.O=S(=O)(O)O.O=S(=O)(O)O` (stereo not given) here?
The Inhibition was -10.2%.

And the Inhibition [2]?
Its Inhibition is 2.09%.

What about the Inhibition [3] of the same molecule?
Its Inhibition is -8.51%.

For `CCc1nc2ccc(C(=O)NCc3ccc4c(c3)OCO4)cn2c1N(C)Cc1cccs1`, which Inhibition [1] is on record?
The Inhibition was 5.86%.

And the Inhibition [2]?
Its Inhibition is 3.04%.

And the Inhibition [3]?
Its Inhibition is -6.4%.

`COCC(C)NC(=O)CSc1ncnc2sc(-c3ccccc3)cc12` (stereo not given) was tested. Which Inhibition [1] did it give?
Its Inhibition is 18.05%.

And the Inhibition [2]?
Its Inhibition is 9.04%.

What about the Inhibition [3] of the same molecule?
Its Inhibition is 0.58%.

How did the Inhibition [1] turn out when `COc1ccc(C2CC(c3cccs3)=NN2C(=O)c2ccco2)cc1OC` (stereo not given) was run?
The Inhibition was 20.7%.

What about the Inhibition [2] of the same molecule?
The Inhibition was 5.76%.

What about the Inhibition [3] of the same molecule?
The Inhibition was -8.05%.

With `Cc1noc(C)c1C(=O)N1CCCC(c2[nH]c3c(C)cccc3c2-c2ccncc2)C1` (stereo not given) as the molecule, how does the Inhibition [1] read?
The Inhibition was 18.77%.

And the Inhibition [2]?
Its Inhibition is 4.29%.

What about the Inhibition [3] of the same molecule?
Its Inhibition is -7.96%.

For `Cl.c1ccc(Oc2ccc(-c3cc(N4CCNCC4)[nH]n3)cc2)cc1`, which Inhibition [1] is on record?
Its Inhibition is -6.32%.

What about the Inhibition [2] of the same molecule?
Its Inhibition is 2.61%.

And the Inhibition [3]?
The Inhibition was -9.84%.

`c1cc(C2=NCCN2)cc(-c2cc(-c3ccc(C4=NCCN4)cc3)no2)c1` was tested. Which Inhibition [1] did it give?
The Inhibition was 11.59%.

What about the Inhibition [2] of the same molecule?
Its Inhibition is 2.32%.

And the Inhibition [3]?
Its Inhibition is -10.15%.

How did the Inhibition [1] turn out when `Cc1ccc2[nH]c(C3CCCNC3)c(-c3ccncc3)c2c1.Cl.Cl` (stereo not given) was run?
The Inhibition was -25.08%.

What about the Inhibition [2] of the same molecule?
Its Inhibition is 4.63%.

And the Inhibition [3]?
The Inhibition was 1.08%.

How did the Inhibition [1] turn out when `Cc1nc(-c2cccc(NCc3ccccc3)c2)[nH]c1C` was run?
Its Inhibition is 18.74%.

And the Inhibition [2]?
Its Inhibition is 2.98%.

And the Inhibition [3]?
The Inhibition was -12.15%.

How did the Inhibition [1] turn out when `CCOc1ccccc1C(=O)Nc1cccc(-c2nc3ncccn3c2C)c1` was run?
Its Inhibition is 11.04%.

What about the Inhibition [2] of the same molecule?
Its Inhibition is 6.34%.

And the Inhibition [3]?
The Inhibition was -7.75%.

`CCC(Sc1nc2ccccc2o1)C(=O)Nc1nccs1` (stereo not given) was tested. Which Inhibition [1] did it give?
The Inhibition was 14.47%.

And the Inhibition [2]?
Its Inhibition is 9.07%.

What about the Inhibition [3] of the same molecule?
The Inhibition was -15.51%.

What does the source list for `CCc1nc2ccccc2n1CC(O)COc1cc(C)ccc1Cl` (stereo not given)?
Inhibition [1]: 3.05%; Inhibition [2]: 1.23%; Inhibition [3]: -20.36%

Which results are given for `CS(=O)(=O)c1ccccc1C(=O)N(Cc1ccccc1)c1ccccc1`?
Inhibition [1]: 9.63%; Inhibition [2]: 3.84%; Inhibition [3]: -8.51%

What does the source list for `COc1ccc(-c2nn(C(C)C)c3ncnc(N)c23)cc1OC`?
Inhibition [1]: 10.07%; Inhibition [2]: 2.58%; Inhibition [3]: -0.18%

With `CC(=O)Nc1ccc(-c2noc(CC3CCCN(Cc4cccc(F)c4C)C3)n2)cc1` (stereo not given) as the molecule, how does the Inhibition [1] read?
The Inhibition was 14.96%.

And the Inhibition [2]?
The Inhibition was 3.14%.

What about the Inhibition [3] of the same molecule?
Its Inhibition is -9.66%.

Which results are given for `Cl.O[C@@H](c1cc(C(F)(F)F)nc2c(C(F)(F)F)cccc12)[C@H]1CCCCN1`?
Inhibition [1]: -6.56%; Inhibition [2]: 6.48%; Inhibition [3]: 1.73%

Which Inhibition [1] does the source give for `COC(=O)c1c(NC(=O)c2cc3ccccc3oc2=O)sc2c1CCN(Cc1ccccc1)C2` here?
Its Inhibition is 12.75%.

And the Inhibition [2]?
Its Inhibition is 2.23%.

And the Inhibition [3]?
The Inhibition was -2.1%.

With `CC(C)/N=c1\cc2n(-c3ccc(Cl)cc3)c3ccccc3nc-2cc1Nc1ccc(Cl)cc1` [CLOFAZIMINE] as the molecule, how does the Inhibition [1] read?
The Inhibition was 13.39%.

What about the Inhibition [2] of the same molecule?
Its Inhibition is 5.63%.

And the Inhibition [3]?
The Inhibition was -11.17%.

Which Inhibition [1] does the source give for `CC[C@H](CO)NCCN[C@H](CC)CO.Cl.Cl` here?
The Inhibition was 9.73%.

What about the Inhibition [2] of the same molecule?
Its Inhibition is 3.25%.

What about the Inhibition [3] of the same molecule?
Its Inhibition is 1.15%.

What does the source list for `Cc1cc(Nc2ccc(C(F)(F)F)cc2)n2ccnc2n1`?
Inhibition [1]: 6.21%; Inhibition [2]: 3.67%; Inhibition [3]: 2.17%

What does the source list for `Cc1ccc2cc(C3NC(=O)c4ccccc4N3)c(Cl)nc2c1` (stereo not given)?
Inhibition [1]: 19.35%; Inhibition [2]: 3.16%; Inhibition [3]: -7.26%

How did the Inhibition [1] turn out when `CN1CCN(c2cc(-c3ccc(F)cc3)nc(-c3ccncc3)n2)CC1` was run?
Its Inhibition is 4.2%.

And the Inhibition [2]?
The Inhibition was 3.25%.

And the Inhibition [3]?
The Inhibition was -11.56%.

With `CCC(=O)Nc1ccccc1C(=O)Nc1ccccn1` as the molecule, how does the Inhibition [1] read?
Its Inhibition is 11.13%.

What about the Inhibition [2] of the same molecule?
The Inhibition was 3.37%.

What about the Inhibition [3] of the same molecule?
Its Inhibition is -4.64%.

`C[C@H](C(N)=O)N1CCCC[C@H]1c1ccc(OCc2cccc(F)c2)cc1` was tested. Which Inhibition [1] did it give?
Its Inhibition is 11.66%.

And the Inhibition [2]?
The Inhibition was 2.64%.

And the Inhibition [3]?
The Inhibition was -9.53%.

For `Cc1cc(C(=O)Nc2cnn(Cc3ccc(Cl)cc3Cl)c2)no1`, which Inhibition [1] is on record?
The Inhibition was -11.81%.

And the Inhibition [2]?
Its Inhibition is 11.5%.

And the Inhibition [3]?
Its Inhibition is -4.75%.

Which Inhibition [1] does the source give for `NS(=O)(=O)c1cccc(-c2ccc3ncc(N4CCOCC4)nc3c2)c1` here?
The Inhibition was 17.56%.

And the Inhibition [2]?
The Inhibition was 4.12%.

And the Inhibition [3]?
Its Inhibition is -9.08%.

For `c1ccc(-c2[nH]c3ccccc3c2C(c2ccccn2)N2CCCC2)cc1` (stereo not given), which Inhibition [1] is on record?
The Inhibition was 11.72%.

What about the Inhibition [2] of the same molecule?
Its Inhibition is 1.35%.

And the Inhibition [3]?
The Inhibition was -10.11%.

How did the Inhibition [1] turn out when `Nc1nccc2ccc(Oc3ccncc3)cc12` was run?
Its Inhibition is 18.43%.

And the Inhibition [2]?
The Inhibition was 1.98%.

And the Inhibition [3]?
The Inhibition was -6.05%.

For `Cc1ccc(NC(=O)c2cc(S(=O)(=O)NC(C)(C)C)ccc2C)nc1`, which Inhibition [1] is on record?
Its Inhibition is 13.76%.

What about the Inhibition [2] of the same molecule?
Its Inhibition is 1.54%.

What about the Inhibition [3] of the same molecule?
Its Inhibition is -5.42%.

How did the Inhibition [1] turn out when `COc1ccc2nc(C)cc(OCC(=O)NCc3ccccc3)c2c1` was run?
The Inhibition was 19.56%.

What about the Inhibition [2] of the same molecule?
The Inhibition was 2.81%.

What about the Inhibition [3] of the same molecule?
The Inhibition was -4.71%.

What does the source list for `COc1cccc(CC(=O)N2CCC(n3c(C)nc4ccc(F)cc43)CC2)c1`?
Inhibition [1]: 12.2%; Inhibition [2]: 3.01%; Inhibition [3]: -4.62%

How did the Inhibition [1] turn out when `COc1cc(C(F)(F)F)nc2ccc(C)c(N)c12` was run?
The Inhibition was 11.25%.

And the Inhibition [2]?
Its Inhibition is 6.41%.

What about the Inhibition [3] of the same molecule?
Its Inhibition is -9.66%.

Which results are given for `Nc1ncnc2[nH]nc(Cc3cccc4ccccc34)c12`?
Inhibition [1]: 12.26%; Inhibition [2]: 3.76%; Inhibition [3]: -8.72%

Which results are given for `CC(C)C(NC(=O)Cc1cccc2ccccc12)C(=O)Nc1cccc(C#N)c1` (stereo not given)?
Inhibition [1]: 13.86%; Inhibition [2]: 6.6%; Inhibition [3]: -4.4%

— ChEMBL document CHEMBL4513149, “CO-ADD screening of MMV (CH) - MMV compounds” (2021)
